Results on 24 compounds are retold here after PubChem BioAssay (NCI).

This is part of a sample that, as a whole, favours compounds with a hit. Of some 83,000 tested, about 20% had one in any assay.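 Assay: single dose, 48 h. Readout: percent growth (0 = no net growth; negative = cell death). Active: <10.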 Activity calls are given as the source filed them.

The test system of the assay is A498 renal. In words: NCI-60 one-dose screen, 48 h (100 = growth as untreated, 0 = no growth, -100 = all killed). Conditions: 10 µM unless noted.
Take `CCCCCCCCCCCCCCCCCCSC1=CC(=O)C(OC)=C(OC)C1=O`: the growth is 97.1% (inactive).

Take `CC1=C(C)C(=O)OC([C@](C)(O)[C@]2(O)CC[C@@]3(O)[C@@H]4C[C@H]5O[C@]56CC=CC(=O)[C@]6(C)[C@H]4CC[C@]23COC(=O)c2ccc(C)o2)C1` (some centres undefined): the growth is -78.3% (active).

With `O=C1C[C@H](Sc2nc(-c3ccc(F)cc3)cc(C(F)(F)F)n2)[C@H]2CO[C@@H]1O2`, the growth was 105% (inactive).

Turning to `C=C1CC[C@@H]2[C@](C)(COC(C)=O)[C@H](OC(C)=O)CC[C@@]2(C)[C@@H]1CC(Nc1ccc(S(=O)(=O)Nc2nc(C)cc(C)n2)cc1)C1=CCOC1=O` (some centres undefined), the growth is 85.3% (inactive).

For `COc1ccc(S(=O)(=O)NCCNc2nccc(-c3c(-c4cccc([N+](=O)[O-])c4)nc4sccn34)n2)cc1`, the growth is 63.7% (inactive).

Regarding `O=C(Nc1ccc(Nc2cc(Nc3ccccc3)ncn2)cc1)Nc1cc(C(F)(F)F)ccc1F`, the growth is 75.3% (inactive).

On to `COc1ccc(/C=C/C(=O)c2c(O)c(C)c(O)c3c2OC2=CC(O)=C(C(C)=O)C(=O)[C@]23C)cc1`, for which the growth was -56.2% (active).

Regarding `C=C(C[n+]1ccccc1)[C@@H]1CC[C@]2(C(=O)OC)CC[C@]3(C)[C@H](CC[C@@H]4[C@@]5(C)CC[C@H](O)C(C)(C)[C@@H]5CC[C@]43C)[C@@H]12`, the growth was 123% (inactive).

On to `CCCCCCCCCCCCNC(=O)[C@H]1CSC(c2ccc(OC)c(F)c2)N1` (some centres undefined), for which the growth was -96.3% (active).

`COc1ccccc1N1CCN(CCn2c(=O)c3c(c4ccccc4n3C)n(C)c2=O)CC1`: the growth was 109% (inactive).

With `CC(C)[C@H]1COC(=O)N1[C@@H]1C(=O)N([C@@H](CCC(=O)N2CCN(C3CCCC3)CC2)C(=O)N[C@@H]2CCCc3ccccc32)[C@@H]1/C=C/c1cccc(Br)c1`, the growth was 0.642% (active).

`Cc1nc2nc(N)nc(N)c2nc1C`: the growth was 100% (inactive).

As for `COc1cnc2c(c1)C(=O)c1c-2n(CCCBr)c(=O)c2cc([N+](=O)[O-])ccc12`, the growth is -29.8% (active).

In the case of `COc1ccc(-n2cc(-c3ccccc3)c3c(SCC(=O)N/N=C/c4ccc([N+](=O)[O-])cc4)ncnc32)cc1`, the growth is 108% (inactive).

`O=C(O)c1cn(C2CC2)c2cc(N3CCN(Cc4nc5c(cnn5-c5ccc([N+](=O)[O-])cc5)c(=O)[nH]4)CC3)c(F)cc2c1=O`: the growth is 101% (inactive).

Take `CCOC(=O)c1cnc2ccc(OC)cc2c1Nc1cccc(S(=O)(=O)NC)c1`: the growth is 95.9% (inactive).

As for `CCN(CC)CCCC(C)NCCCNc1cccc2cccnc12` (centres undefined), the growth is 81.8% (inactive).

Consider `COc1ccc(C/C(C)=C(\c2ccc(Cl)cc2)c2ccc(OCCN3CCCCCC3)cc2)cc1`, for which the growth was 92.1% (inactive).

In the case of `C=C1C(=O)O[C@H]2[C@H]1CC/C(Cn1cc(Cn3ccc4cc(Cl)ccc43)nn1)=C\CC[C@@]1(C)O[C@@H]21`, the growth is 45% (inactive).

In the case of `COc1cc(/C=N/N(C)C)ccc1O`, the growth was 75.7% (inactive).

As for `CC(=O)Nc1ccc2c(c1)c(NC(C)=O)nn2C(=O)Nc1ccc(Cc2ccccc2)cc1`, the growth is 90.6% (inactive).

For the compound `CC(C)(C)n1cc(-c2ccnc(NCCNS(=O)(=O)c3ccccc3)c2)c(-c2cccc(O)c2)n1`, the growth is 55.1% (inactive).

For the compound `CN1C2CCC1/C(=C\c1ccc(Cl)cc1)C1=C2[C@@H](c2ccc(Cl)cc2)C(C#N)=C(N)O1` (some centres undefined), the growth was 80% (inactive).

`O=[N+]([O-])c1cccc(-c2nc3sccn3c2-c2ccnc(NCCCNS(=O)(=O)c3cccc(F)c3)n2)c1`: the growth is 33.7% (inactive).
